Among the data in PubChem BioAssay (EPA / NIEHS) are outcome and AC50 values, retold here.

Calls of active or inactive are those of the source. The calls were made as follows: active = hit-call score of the fitted dose curve at least 0.9, where 1 is the maximum; inactive = score below 0.9.

Conditions in all cases: mRNA level, 48 h; actives raise or lower the signal
Read-out in one assay: CYP4A11 (gene 1579)
In words: LTEA_HepaRG_CYP4A11: Life Technologies and Expression Analysis (LTEA) Assay for CYP4A11 using HepaRG (AID 2283486). In outline:
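Human hepatic HepaRG cultures receive duplicate 48 h exposures across a concentration-response series topping at 100 uM. Expression changes in CYP4A11 are measured by qRT-PCR relative to DMSO controls.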

Read-out in assay [1]: Cytochrome P450 3A4 (Homo sapiens) (UniProt P08684)
The experiment in a line: LTEA_HepaRG_CYP3A4: Life Technologies and Expression Analysis (LTEA) Assay for CYP3A4 using HepaRG (AID 2283487). In outline:
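Differentiated HepaRG cells, plated 48 h, then dosed 48 h in serum-free induction medium with 0.5% DMSO, 8 half-log concentrations up to 100 uM, duplicate. CYP3A4 mRNA by qRT-PCR, normalized to ACTB/GAPDH/POLR2A; bidirectional fit versus DMSO.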

Read-out in assay [2]: DNA damage-inducible transcript 3 (DDIT3), DDIT3 (gene 1649)
In words: LTEA_HepaRG_DDIT3: Life Technologies and Expression Analysis (LTEA) Assay for DNA damage-inducible transcript 3 (DDIT3) using HepaRG (AID 2283488). In outline: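 Differentiated human HepaRG cells in serum-free induction medium were exposed in duplicate for 48 h to 8 concentrations (top 100 uM, half-log steps, 0.5% DMSO). DDIT3 mRNA measured by TaqMan qRT-PCR, normalized to ACTB/GAPDH/POLR2A; bidirectional fit versus DMSO.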

Read-out in assay [3]: Pro-epidermal growth factor (Homo sapiens) (UniProt P01133)
In words: LTEA_HepaRG_EGF: Life Technologies and Expression Analysis (LTEA) Assay for Epidermal growth factor (EGF) using HepaRG (AID 2283489). The method in brief: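 Concentration-response mRNA assay: HepaRG cells dosed 48 h (max 100 uM, 0.5% DMSO), EGF measured by qRT-PCR and normalized to ACTB/GAPDH/POLR2A.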

Read-out in assay [4]: Early growth response protein 1 (EGR1) transcription factor, EGR1 (gene 1958)
In words: LTEA_HepaRG_EGR1: Life Technologies and Expression Analysis (LTEA) Assay for Early growth response protein 1 (EGR1) transcription factor using HepaRG (AID 2283490). In outline:
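Read-out is EGR1 mRNA level by qRT-PCR, normalized to three housekeeping genes and analysed for gain or loss of signal against 0.5% DMSO. Source cells: human HepaRG, treated 48 h at up to 100 uM in half-log dilutions.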

Read-out in assay [5]: Ezrin (EZR), EZR (gene 7430)
In words: LTEA_HepaRG_EZR: Life Technologies and Expression Analysis (LTEA) Assay for Ezrin (EZR) using HepaRG (AID 2283491). The method in brief:
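EZR transcript levels came from Fluidigm qRT-PCR and were normalized to three housekeeping genes after 48 h chemical exposure of HepaRG cells. Dosing used an 8-point half-log series with a 100 uM top concentration in 0.5% DMSO, tested in duplicate; both directions were fitted versus vehicle.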

Read-out in assay [6]: Cytochrome P450 3A7 (Homo sapiens) (UniProt P24462)
In words: LTEA_HepaRG_CYP3A7: Life Technologies and Expression Analysis (LTEA) Assay for CYP3A7 using HepaRG (AID 2283492). The method in brief: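 qRT-PCR of CYP3A7 in HepaRG lysates after 48 h treatment; concentration-response (8 points, max 100 uM) analysed bidirectionally relative to 0.5% DMSO controls.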

Read-out in the next assay: CYP3A5 (gene 1577)
The experiment in a line: LTEA_HepaRG_CYP3A5: Life Technologies and Expression Analysis (LTEA) Assay for CYP3A5 using HepaRG (AID 2283493). In outline: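 Differentiated HepaRG cells in serum-free induction medium were dosed 48 h with test chemicals (8-point half-log series, top 100 uM, 0.5% DMSO, duplicate). CYP3A5 mRNA measured by qRT-PCR, normalized to ACTB, GAPDH, POLR2A; bidirectional fit versus DMSO.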

Read-out in assay [7]: Fatty Acid-Binding Protein 1 (FABP1), FABP1 (gene 2168)
In words: LTEA_HepaRG_FABP1: Life Technologies and Expression Analysis (LTEA) Assay for Fatty Acid-Binding Protein 1 (FABP1) using HepaRG (AID 2283494). The method in brief:
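HepaRG, 48 h post-plating switched to serum-free induction medium, then dosed 48 h (duplicate, 8 pts, ≤100 uM, 0.5% DMSO). RNA → Fluidigm TaqMan qRT-PCR, FABP1 normed to ACTB/GAPDH/POLR2A. Bidirectional curve fit vs DMSO.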

Read-out in assay [8]: Cytochrome P450 4A22 (Homo sapiens) (UniProt Q5TCH4)
In words: LTEA_HepaRG_CYP4A22: Life Technologies and Expression Analysis (LTEA) Assay for Cytochrome P450 4A22 (CYP4A22) using HepaRG (AID 2283495). The method in brief: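 Concentration-response (8 points, max 100 uM, 0.5% DMSO) in human HepaRG liver cells after 48 h exposure. CYP4A22 mRNA by TaqMan qRT-PCR with housekeeping-gene normalization.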

Read-out in assay [9]: Cytochrome P450 7A1 (Homo sapiens) (UniProt P22680)
In words: LTEA_HepaRG_CYP7A1: Life Technologies and Expression Analysis (LTEA) Assay for Cytochrome P450 7A1 (CYP7A1) using HepaRG (AID 2283496). In outline:
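Gene expression endpoint in human HepaRG liver cells treated for 48 h with test chemicals (up to 100 uM, 0.5% DMSO). Values come from bidirectional concentration-response fitting versus DMSO.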

Read-out in assay [10]: Glutathione S-Transferase (GSTA2), GSTA2 (gene 2939)
The experiment in a line: LTEA_HepaRG_GSTA2: Life Technologies and Expression Analysis (LTEA) Assay for Glutathione S-Transferase (GSTA2) using HepaRG (AID 2283497). In outline: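 HepaRG, 48 h dosing, 8-pt half-log CRC from 100 uM, 0.5% DMSO vehicle, n=2; RNA → Fluidigm TaqMan qRT-PCR; GSTA2 vs ACTB/GAPDH/POLR2A; gain/loss fit vs DMSO.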

Read-out in assay [11]: Glutamate-cysteine ligase catalytic (GCLC), GCLC (gene 2729)
The experiment in a line: LTEA_HepaRG_GCLC: Life Technologies and Expression Analysis (LTEA) Assay for Glutamate-cysteine ligase catalytic (GCLC) using HepaRG (AID 2283498). In outline: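 Read-out is GCLC transcript level by Fluidigm-based TaqMan qRT-PCR, normalized to three housekeeping genes and fitted in both directions relative to 0.5% DMSO. Human HepaRG cells received chemicals for 48 h, up to 100 uM.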

Read-out in assay [12]: Glutamate-cysteine ligase regulatory (GCLM), GCLM (gene 2730)
The experiment in a line: LTEA_HepaRG_GCLM: Life Technologies and Expression Analysis (LTEA) Assay for Glutamate-cysteine ligase regulatory (GCLM) using HepaRG (AID 2283500). In outline:
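Differentiated human HepaRG cells exposed 48 h in serum-free induction medium to 8-point half-log concentrations (top 100 uM, 0.5% DMSO), in duplicate. GCLM mRNA quantified by qRT-PCR, normalized to ACTB, GAPDH, POLR2A; bidirectional fitting versus DMSO.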

Read-out in assay [13]: Heat shock 70 kDa protein 1 (HSPA1A), gene 3303
In words: LTEA_HepaRG_HSPA1A: Life Technologies and Expression Analysis (LTEA) Assay for Heat shock 70 kDa protein 1 (HSPA1A) using HepaRG (AID 2283502). In outline: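 Differentiated human HepaRG cells in serum-free induction medium were exposed in duplicate for 48 h to eight concentrations (top 100 uM, half-log steps, 0.5% DMSO). HSPA1A mRNA was quantified by qRT-PCR, normalized to ACTB, GAPDH and POLR2A, and fitted bidirectionally against DMSO.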

Read-out in assay [14]: Hypoxia-inducible factor 1-alpha (Homo sapiens) (UniProt Q16665)
The experiment in a line: LTEA_HepaRG_HIF1A: Life Technologies and Expression Analysis (LTEA) Assay for Hypoxia-inducible factor 1 (HIF1A) Trancription factor using HepaRG (AID 2283503).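 Also: HIF1A transcript by TaqMan qRT-PCR normalized to ACTB GAPDH and POLR2A.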 In outline: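 HepaRG, 48 h exposure, 8-pt half-log series from 100 uM, 0.5% DMSO vehicle, duplicates. Readout: HIF1A transcript by qRT-PCR (Fluidigm array), housekeeping-normalised. Bidirectional curve fit vs DMSO baseline.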

Read-out in assay [15]: 3-Hydroxy-3-Methylglutaryl-CoA Synthase 2 (HMGCS2), HMGCS2 (gene 3158)
The experiment in a line: LTEA_HepaRG_HMGCS2: Life Technologies and Expression Analysis (LTEA) Assay for 3-Hydroxy-3-Methylglutaryl-CoA Synthase 2 (HMGCS2) using HepaRG (AID 2283504). In outline: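 This steatosis marker was read as HMGCS2 mRNA change in HepaRG cells treated 48 h with up to 100 uM chemical. Normalisation used housekeeping genes; activity in either direction was fitted relative to 0.5% DMSO vehicle.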

Read-out in the next assay: HGF (gene 3082)
In words: LTEA_HepaRG_HGF: Life Technologies and Expression Analysis (LTEA) Assay for Hepatocyte Growth Facto (HGF) using HepaRG (AID 2283505). In outline: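 Using HepaRG monolayers kept in 0.5% DMSO, chemicals were tested in duplicate over eight half-log concentrations from 100 uM for 48 h. Endpoint: HGF mRNA change relative to DMSO, normalized to ACTB/GAPDH/POLR2A.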

Read-out in assay [16]: growth arrest and DNA damage 45 (GADD45G), GADD45G (gene 10912)
The experiment in a line: LTEA_HepaRG_GADD45G: Life Technologies and Expression Analysis (LTEA) Assay for growth arrest and DNA damage 45 (GADD45G) using HepaRG (AID 2283499). The method in brief: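 Concentration-response in HepaRG: 48 h dosing, 0.5% DMSO, highest level 100 uM. GADD45G expression by qRT-PCR, normalised to endogenous controls; bidirectional fit to DMSO.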

Read-out in assay [17]: Glutathione S-transferase M3 (GSTM3), GSTM3 (gene 2947)
In words: LTEA_HepaRG_GSTM3: Life Technologies and Expression Analysis (LTEA) Assay for Glutathione S-transferase M3 (GSTM3) using HepaRG (AID 2283501). In outline: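 Expression of GSTM3 is determined by qRT-PCR in human liver HepaRG cells treated 48 h with an 8-point half-log range from 100 uM in 0.5% DMSO.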

Sequence of Cytochrome P450 3A4 (Homo sapiens) (P08684 whole entry, looked up): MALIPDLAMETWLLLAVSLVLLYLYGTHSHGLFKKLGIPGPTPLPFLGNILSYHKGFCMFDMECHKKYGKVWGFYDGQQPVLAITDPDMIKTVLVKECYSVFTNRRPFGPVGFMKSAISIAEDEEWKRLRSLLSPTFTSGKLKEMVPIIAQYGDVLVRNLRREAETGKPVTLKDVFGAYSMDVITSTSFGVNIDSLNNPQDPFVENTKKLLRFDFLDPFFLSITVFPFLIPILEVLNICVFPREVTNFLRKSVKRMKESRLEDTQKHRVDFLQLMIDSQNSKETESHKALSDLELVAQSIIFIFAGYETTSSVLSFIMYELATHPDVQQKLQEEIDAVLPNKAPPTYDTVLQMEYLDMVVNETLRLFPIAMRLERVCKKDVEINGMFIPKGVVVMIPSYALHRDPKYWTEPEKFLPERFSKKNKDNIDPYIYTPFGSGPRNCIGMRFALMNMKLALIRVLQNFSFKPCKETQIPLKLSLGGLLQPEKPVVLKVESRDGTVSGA
Sequence of Hypoxia-inducible factor 1-alpha (Homo sapiens) (Q16665 whole entry, looked up): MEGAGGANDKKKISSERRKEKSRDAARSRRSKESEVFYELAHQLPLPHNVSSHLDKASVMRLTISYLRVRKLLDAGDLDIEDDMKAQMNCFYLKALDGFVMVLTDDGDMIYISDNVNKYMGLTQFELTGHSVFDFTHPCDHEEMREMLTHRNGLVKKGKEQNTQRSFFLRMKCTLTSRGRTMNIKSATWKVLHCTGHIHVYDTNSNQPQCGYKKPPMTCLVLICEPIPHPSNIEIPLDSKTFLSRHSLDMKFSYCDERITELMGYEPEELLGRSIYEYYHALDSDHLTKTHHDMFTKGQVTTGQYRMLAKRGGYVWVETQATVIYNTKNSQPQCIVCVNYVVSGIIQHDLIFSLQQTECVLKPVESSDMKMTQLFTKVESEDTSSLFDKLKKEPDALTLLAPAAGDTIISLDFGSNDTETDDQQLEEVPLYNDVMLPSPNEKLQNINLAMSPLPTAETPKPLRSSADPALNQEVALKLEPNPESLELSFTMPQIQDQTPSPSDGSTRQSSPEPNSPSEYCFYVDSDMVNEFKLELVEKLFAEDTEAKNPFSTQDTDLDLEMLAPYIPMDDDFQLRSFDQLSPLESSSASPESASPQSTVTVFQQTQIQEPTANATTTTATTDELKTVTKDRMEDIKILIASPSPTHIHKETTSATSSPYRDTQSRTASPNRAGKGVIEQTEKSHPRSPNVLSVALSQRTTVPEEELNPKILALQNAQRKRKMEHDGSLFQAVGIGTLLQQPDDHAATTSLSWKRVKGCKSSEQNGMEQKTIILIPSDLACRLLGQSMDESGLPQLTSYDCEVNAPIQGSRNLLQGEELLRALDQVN
Sequence of Cytochrome P450 3A7 (Homo sapiens) (P24462 whole entry, looked up): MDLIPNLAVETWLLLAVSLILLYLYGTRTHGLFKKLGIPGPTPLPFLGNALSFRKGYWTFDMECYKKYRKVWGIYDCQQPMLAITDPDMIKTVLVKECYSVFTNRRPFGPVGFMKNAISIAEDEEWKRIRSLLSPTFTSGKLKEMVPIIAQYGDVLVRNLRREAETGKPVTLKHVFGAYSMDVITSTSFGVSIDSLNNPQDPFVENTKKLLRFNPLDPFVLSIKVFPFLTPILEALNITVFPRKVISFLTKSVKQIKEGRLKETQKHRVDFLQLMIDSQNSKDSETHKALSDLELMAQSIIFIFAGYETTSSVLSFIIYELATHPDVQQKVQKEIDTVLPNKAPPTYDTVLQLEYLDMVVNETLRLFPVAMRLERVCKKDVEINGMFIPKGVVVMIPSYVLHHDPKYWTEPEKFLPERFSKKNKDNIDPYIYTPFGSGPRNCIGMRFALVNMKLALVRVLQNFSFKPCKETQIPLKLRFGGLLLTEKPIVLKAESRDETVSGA

With `Cc1cc(-c2ccc(N)c(C)c2)ccc1N`, the call (with CYP4A11 (gene 1579); in assay [1]; in [2]; in assay [3]; in [4]; in [5]) was inactive. Also, the compound was classed as inactive (in [6]; with CYP3A5 (gene 1577); in assay [8]; in assay [10]; in [11]; in assay [12]). The compound was classed as inactive (in assay [13]; in assay [14]; with HGF (gene 3082)). Besides, the results for the AC50 in assay [7], in assay [9] and in assay [15] were 24.9 µM (active), 9.92 µM (active) and 19.3 µM (active), respectively.
Regarding `CCCCCCOC(=O)c1ccccc1C(=O)OCCCCCC`, the results for the AC50 (with CYP4A11 (gene 1579); in assay [8]) were 74.7 µM (active) and 83.9 µM (active), respectively. Further, the call in assay [1], in [2], in assay [3], in assay [4], in assay [5] and in assay [6] was inactive. The compound was called inactive (with CYP3A5 (gene 1577); in [7]; in [9]; in assay [10]; in assay [11]; in [16]). In addition, the compound was classed as inactive (in [12]; in assay [13]; in [14]; in assay [15]; with HGF (gene 3082)).
Take `C=CC(=O)NCNC(=O)C=C`: the outcome (with CYP4A11 (gene 1579); in assay [1]; in assay [2]; in [3]; in assay [4]; in assay [5]) was inactive. The outcome (in assay [6]; in the assay with CYP3A5 (gene 1577); in assay [9]; in assay [16]; in [12]; in assay [13]) was inactive. Further, the compound was classed as inactive (in [15]; in the assay with HGF (gene 3082)). Also, the AC50 (in general, the concentration giving half of the maximal activity seen) is 50 µM (active) in assay [7], 24.6 µM (active) in assay [8], 12.7 µM (active) in assay [10] and 15.6 µM (active) in assay [14].
Consider `Cc1cccc([N+](=O)[O-])c1`, for which the outcome (with CYP4A11 (gene 1579); in assay [1]; in assay [2]; in [4]; in [5]; in [6]) was inactive. The call (in the assay with CYP3A5 (gene 1577); in [7]; in assay [10]; in assay [12]; in assay [17]; in assay [13]) was inactive. Moreover, the outcome (in assay [14]; in [15]; with HGF (gene 3082)) was inactive.
Consider `NS(=O)(=O)C(F)(F)C(F)(F)C(F)(F)C(F)(F)C(F)(F)C(F)(F)C(F)(F)C(F)(F)F`, for which the AC50 was 12.6 µM (active) with CYP4A11 (gene 1579); 10.7 µM (active) in [1]; 28.9 µM (active) in assay [2]; 8.93 µM (active) in [3]; 89 µM (active) in [4]; 11.4 µM (active) in assay [5]. In addition, the AC50 in assay [6] is 7.34 µM (active); in the assay with CYP3A5 (gene 1577), 21 µM (active); in assay [7] it was 9.04 µM (active); in assay [8], 11.1 µM (active); in [9], 8.86 µM (active); in [10], 13 µM (active). For the same compound, the AC50 in assay [12] is 0.993 µM (active); in assay [13], 75.5 µM (active); in assay [14] it was 11.4 µM (active); in assay [15] it was 12.8 µM (active); in the assay with HGF (gene 3082), 12.9 µM (active).
